# Reference: PubChem BioAssay (Tox21)
# “And” between values parts separate entries of the source, which are not always exact repeats. Equal entries are not always repeated. Results filed as inconclusive are left out. Entries that show only a call come without a potency. More than one record can exist for a structure, and the calls need not agree. The source made the active and inactive calls. Unless noted, the call rests on the fitted dose curve; in most records, active means well fitted curve in the direction sought with a large enough effect in the repeat runs; inconclusive means weak or mixed curves; inactive means no such curve, though single readings can be large; an effect the other way counts as inactive or inconclusive.
# Experiments:
# [1] = qHTS assay to identify small molecule agonists of the sonic hedgehog signaling (Shh) pathway (AID 1259368; calls by dose curve;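 further: NIH/3T3-derived 3T3Gli1-Luc cells carrying a stable Gli1-driven firefly luciferase reporter; series mostly up to about 92 µM; nearly all actives have a fitted effect of over 15% in size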)
# Outline: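 NIH/3T3-derived 3T3Gli1-Luc cells with stably integrated Gli1-driven firefly luciferase, 2,000 cells/well, compounds added after 4 hr. Incubated 24 hr at 37C, 5% CO2; luminescence read after 30 min with luciferase reagent at room temperature.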
# [2] = qHTS assay to identify small molecule agonists of the androgen receptor (AR) signaling pathway in the presence of an antagonist - cell viability counter screen (AID 1259379);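 further: MDA-kb2 human breast cancer cells carrying an MMTV luciferase reporter; series mostly up to about 92 µM; nearly all actives have a fitted effect of over 25% in size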
# Outline: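 MDA-kb2 cells (MMTV-luciferase, AR/GR), 3,000/well, 5 h attachment, then 3.0 µM nilutamide (final) and compounds at 15 concentrations. Viability by CellTiter-Fluor fluorescence after 16 h at 37 °C, 0% CO2, in the reporter wells.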
# [3] = qHTS assay to identify small molecule agonists of the estrogen receptor beta (ER-beta) signaling pathway - cell viability counter screen (AID 1259380); further: nearly all actives have a fitted effect of over 30% in size
# Outline: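 ER-beta-UAS-bla HEK293T cells in medium with 2% charcoal-stripped FBS, pre-incubated 6 hr, then treated 16 hr at 37C. Cytotoxicity read in the same wells by CellTiter-Glo luminescence after 30 min at room temperature.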
# [4] = qHTS assay to identify small molecule antagonists of the estrogen receptor beta (ER-beta) signaling pathway - cell viability counter screen (AID 1259382);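 further: HEK293T cells carrying ER-beta-UAS-bla reporter stimulated with estradiol; series mostly up to about 92 µM; nearly all actives have a fitted effect of over 55% in size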
# Outline: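 ER-beta-UAS-bla HEK293T cells in 2% charcoal-stripped FBS medium, treated with compound plus 1 nM 17-beta-estradiol for 16 h at 37C. Viability read by CellTiter-Glo luminescence after 30 min at room temperature in the same wells.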
# [5] = target: Estrogen receptor (Homo sapiens) (UniProt P03372); assay: qHTS assay to identify small molecule agonists of the estrogen receptor alpha (ER-alpha) signaling pathway in the presence of an antagonist (AID 1259383; calls by dose curve; further: top concentration of the series differs between compounds; nearly all actives have a fitted effect of over 15% in size)
# Outline: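 VM7Luc4E2 cells express endogenous full-length ER-alpha with an ERE-luciferase reporter and were hormone-deprived for 5 days. Compounds at 15 concentrations were added with 10.0nM ICI-182,780 for 22hr at 37C. Luminescence was read with ONE-Glo.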
# [6] = qHTS assay to identify small molecule agonists or antagonists of the thyroid stimulating hormone receptor (TSHR) signaling pathway - wild type cell line counter screen (AID 1259384; calls by dose curve)
# Outline: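 Counter screen in untransfected Hek293: compounds (15-point titration, triplicate) plus phosphodiesterase inhibitor Ro20-1724 added after 18 h plating; 30 min RT. Intracellular cAMP via competitive d2/cryptate immunoassay, 1 h incubation.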
# [7] = target: Progesterone receptor (Homo sapiens) (UniProt P06401); assay: qHTS assay to identify small molecule agonists of the progesterone receptor (PR) signaling pathway (AID 1346784; calls by dose curve; further: nearly all actives have a fitted effect of over 30% in size)
# Outline: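 Using charcoal-stripped serum (2%) to limit endogenous steroids, PR-UAS-bla HEK 293T cells received compounds for 16 hr at 37C after 6 hr plating; beta-lactamase FRET fluorescence was recorded following 2 hr substrate loading at room temperature.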
# [8] = target: Progesterone receptor (Homo sapiens) (UniProt P06401); assay: qHTS assay to identify small molecule antagonists of the progesterone receptor (PR) signaling pathway (AID 1346795; active means well fitted inhibition curve with a large enough effect in the signal ratio in the repeat runs, not every such curve was filed as active; the % refers to the signal ratio; further: potency means the concentration at half of the fitted maximal effect)
# Outline: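 Inhibition of R5020-induced (1 nM final) beta-lactamase reporter signal in PR-UAS-bla HEK293T cells was scored by FRET fluorescence after overnight (16 hr) compound treatment.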
# [9] = qHTS assay to identify small molecule antagonists of the progesterone receptor (PR) signaling pathway - cell viability counter screen (AID 1346798); further: series mostly up to about 92 µM; nearly all actives have a fitted effect of over 50% in size
# Outline: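 ATP content as viability readout: CellTiter-Glo luminescence, 30 min room temperature, in PR-UAS-bla HEK293T cells after 16 hr compound/R5020 treatment at 37C and 5% CO2.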
# [10] = qHTS assay to identify small molecule antagonists of the TGF-beta/Smad signaling pathway - cell viability counter screen (AID 1346824); further: nearly all actives have a fitted effect of over 50% in size
# Outline: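 Cytotoxicity counter-screen run in the same wells as the beta-lactamase Smad reporter read: CellTiter-Glo luminescence after 30 min at room temperature. HEK 293T SBE-bla cells had 5 hr compound exposure at 37 C with TGF-beta1 (0.25 ng/mL stock).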
# [11] = qHTS assay to identify small molecule agonists of the TGF-beta/Smad signaling pathway - cell viability counter screen (AID 1346829); further: top concentration of the series differs between compounds; nearly all actives have a fitted effect of over 45% in size
# Outline: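 Luminescence from CellTiter-Glo, read after a 30 min room-temperature incubation, gives cell viability of SBE-bla HEK 293T cells treated 5 hr with compounds at 37 C.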
# [12] = qHTS assay to identify small molecule agonists of the TGF-beta/Smad signaling pathway (AID 1346859; active means well fitted activation curve with a large enough effect in the signal ratio in the repeat runs, not every such curve was filed as active; the % refers to the signal ratio; further: series mostly up to about 77 µM)
# Outline: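 Stable Smad binding element-beta-lactamase HEK 293T cells; 5 hr compound exposure at 37 C under 5% CO2; 2 hr room-temperature substrate step; fluorescence excited at 405 nm, collected at 460 nm and 530 nm.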
# [13] = target: Thyrotropin-releasing hormone receptor (Homo sapiens) (UniProt P34981); assay: qHTS assay to identify small molecule antagonists of the thyrotropin-releasing hormone receptor (TRHR) signaling pathway (AID 1346877; active means well fitted inhibition curve with a large enough effect in the repeat runs, not every such curve was filed as active; further: series mostly up to about 51 µM)
# Outline: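 TRHR-expressing HEK293 cells loaded with calcium dye for 2 h at 37 C; compounds pre-incubated 5 min at room temperature before TRH challenge at 1 nM final. Intracellular calcium fluorescence read kinetically for 3 min; 15 concentrations in triplicate.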
# [14] = target: Androgen receptor (Homo sapiens) (UniProt P10275); assay: qHTS assay to identify small molecule agonists of the androgen receptor (AR) signaling pathway in the presence of an antagonist (AID 1259381; calls by dose curve; further: nearly all actives have a fitted effect of over 15% in size; further: potency means the concentration at half of the fitted maximal effect)
# Outline: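 MDA-kb2 cells carrying MMTV-luciferase (AR/GR responsive), 3,000 cells/well, co-treated with 3.0 uM nilutamide final. Compounds at 15 concentrations, 16 hr at 37C without CO2. Luciferase luminescence read after 30 min with ONE-Glo.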
# [15] = target: Thyrotropin receptor (Homo sapiens) (UniProt P16473); assay: qHTS assay to identify small molecule antagonists of the thyroid stimulating hormone receptor (TSHR) signaling pathway (AID 1259385; calls by dose curve; further: nearly all actives have a fitted effect of over 20% in size)
# Outline: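 Antagonist mode: compound-treated TSHR-expressing HEK293 cells were stimulated with 1.5 ng/mL TSH (final) in presence of Ro20-1724 for 30 min at RT. HTRF cAMP detection after 1 h; each compound tested at 15 concentrations, triplicate.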
# [16] = qHTS assay to identify small molecule agonists of the estrogen receptor alpha (ER-alpha) signaling pathway in the presence of an antagonist - cell viability counter screen (AID 1259386);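 further: series mostly up to about 92 µM; cells exposed to compounds for 22 h at 37 °C before the viability read; nearly all actives have a fitted effect of over 30% in size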
# Outline: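 Cell viability in VM7Luc4E2 cells (endogenous full-length ER-alpha) measured by CellTiter-Fluor fluorescence in the same wells as the luciferase screen. Cells pre-cultured 5 days in charcoal-stripped serum, then treated 22 h with compounds at 15 concentrations plus 10.0nM ICI-182,780.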
# [17] = qHTS assay to identify small molecule agonists of the progesterone receptor (PR) signaling pathway - cell viability counter screen (AID 1346799; calls by dose curve; further: nearly all actives have a fitted effect of over 45% in size)
# Outline: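 Cytotoxicity in PR-bla HEK293T cells: 16 h compound, 37C; CellTiter-Glo added post-FRET read; luminescence after 30 min RT.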
# [18] = target: Estrogen receptor beta (Homo sapiens) (UniProt Q92731); assay: qHTS assay to identify small molecule antagonists of the estrogen receptor beta (ER-beta) signaling pathway (AID 1259378; active means well fitted inhibition curve with a large enough effect in the signal ratio in the repeat runs, not every such curve was filed as active; the % refers to the signal ratio)
# Outline: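 Antagonist mode: compounds added to beta-lactamase reporter HEK293T ER-beta-UAS cells stimulated with E2 (1nM final), 16 hr at 37C. LiveBLAzer B/G FRET substrate, 2 hours room temperature, fluorescence read-out.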
# [19] = target: Estrogen receptor beta (Homo sapiens) (UniProt Q92731); assay: qHTS assay to identify small molecule agonists of the estrogen receptor beta (ER-beta) signaling pathway (AID 1259377; active means well fitted activation curve with a large enough effect in the signal ratio in the repeat runs, not every such curve was filed as active; the % refers to the signal ratio)
# Outline: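 In HEK293T cells bearing a UAS-beta-lactamase reporter under ER-beta control, DMSO-delivered compounds were incubated for 16 hr at 37C. Activity was detected as fluorescence 2 hours after LiveBLAzer B/G FRET substrate addition.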
# Chain of Thyrotropin receptor (Homo sapiens) (P16473 whole entry, looked up): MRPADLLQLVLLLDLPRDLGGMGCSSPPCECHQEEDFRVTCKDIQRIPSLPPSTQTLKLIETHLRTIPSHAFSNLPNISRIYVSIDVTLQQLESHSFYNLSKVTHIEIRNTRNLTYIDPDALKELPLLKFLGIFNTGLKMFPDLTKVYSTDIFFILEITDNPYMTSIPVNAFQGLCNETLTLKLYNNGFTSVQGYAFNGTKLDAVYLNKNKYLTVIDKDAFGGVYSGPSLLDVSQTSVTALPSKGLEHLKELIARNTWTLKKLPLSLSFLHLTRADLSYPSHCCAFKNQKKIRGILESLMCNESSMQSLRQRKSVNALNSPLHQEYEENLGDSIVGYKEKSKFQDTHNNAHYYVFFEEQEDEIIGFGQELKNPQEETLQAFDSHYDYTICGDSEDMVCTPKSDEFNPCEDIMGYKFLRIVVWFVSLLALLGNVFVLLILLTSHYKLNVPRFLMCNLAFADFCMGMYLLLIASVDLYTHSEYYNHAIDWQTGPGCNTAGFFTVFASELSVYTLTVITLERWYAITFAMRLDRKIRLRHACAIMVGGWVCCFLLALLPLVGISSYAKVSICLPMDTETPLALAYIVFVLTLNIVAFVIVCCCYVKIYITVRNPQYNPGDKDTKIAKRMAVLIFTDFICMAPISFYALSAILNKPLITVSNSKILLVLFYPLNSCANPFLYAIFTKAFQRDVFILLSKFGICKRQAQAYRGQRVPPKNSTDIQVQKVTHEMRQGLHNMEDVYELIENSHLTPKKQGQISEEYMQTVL
# Chain of Progesterone receptor (Homo sapiens) (P06401 whole entry, looked up): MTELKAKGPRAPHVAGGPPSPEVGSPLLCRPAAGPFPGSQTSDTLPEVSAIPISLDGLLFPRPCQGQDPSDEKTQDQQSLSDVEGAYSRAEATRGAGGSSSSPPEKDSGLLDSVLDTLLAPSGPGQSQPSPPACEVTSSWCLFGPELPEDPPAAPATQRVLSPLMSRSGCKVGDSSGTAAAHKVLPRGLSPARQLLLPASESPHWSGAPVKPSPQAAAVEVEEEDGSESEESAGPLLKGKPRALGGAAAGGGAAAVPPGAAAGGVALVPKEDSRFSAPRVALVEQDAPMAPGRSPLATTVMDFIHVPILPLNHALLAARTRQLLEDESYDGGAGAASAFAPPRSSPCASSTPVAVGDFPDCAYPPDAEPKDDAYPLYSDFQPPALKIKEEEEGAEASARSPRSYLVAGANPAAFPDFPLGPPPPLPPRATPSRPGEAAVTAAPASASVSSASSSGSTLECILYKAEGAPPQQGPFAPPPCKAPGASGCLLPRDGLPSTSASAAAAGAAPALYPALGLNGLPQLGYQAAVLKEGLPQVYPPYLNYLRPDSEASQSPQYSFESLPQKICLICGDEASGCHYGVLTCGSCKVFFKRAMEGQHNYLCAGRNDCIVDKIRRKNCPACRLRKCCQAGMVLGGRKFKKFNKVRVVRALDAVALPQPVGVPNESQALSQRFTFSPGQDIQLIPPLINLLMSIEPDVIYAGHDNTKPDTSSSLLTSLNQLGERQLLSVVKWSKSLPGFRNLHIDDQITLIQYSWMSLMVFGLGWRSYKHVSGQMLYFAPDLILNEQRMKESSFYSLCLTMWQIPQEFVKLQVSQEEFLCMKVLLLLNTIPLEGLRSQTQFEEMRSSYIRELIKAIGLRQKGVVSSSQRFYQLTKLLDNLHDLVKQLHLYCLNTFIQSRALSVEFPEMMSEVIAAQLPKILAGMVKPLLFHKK
# Chain of Thyrotropin-releasing hormone receptor (Homo sapiens) (P34981 whole entry, looked up): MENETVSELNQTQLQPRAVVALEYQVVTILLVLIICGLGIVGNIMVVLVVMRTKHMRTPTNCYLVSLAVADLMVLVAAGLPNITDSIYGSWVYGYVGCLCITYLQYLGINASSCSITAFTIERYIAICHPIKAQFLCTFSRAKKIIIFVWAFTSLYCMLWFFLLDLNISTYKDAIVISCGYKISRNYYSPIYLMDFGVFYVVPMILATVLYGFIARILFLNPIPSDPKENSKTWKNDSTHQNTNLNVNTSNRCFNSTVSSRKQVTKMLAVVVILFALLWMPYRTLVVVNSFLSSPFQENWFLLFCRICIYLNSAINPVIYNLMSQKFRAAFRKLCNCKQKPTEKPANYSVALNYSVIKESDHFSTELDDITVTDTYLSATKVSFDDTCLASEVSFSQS
# Chain of Androgen receptor (Homo sapiens) (P10275 whole entry, looked up): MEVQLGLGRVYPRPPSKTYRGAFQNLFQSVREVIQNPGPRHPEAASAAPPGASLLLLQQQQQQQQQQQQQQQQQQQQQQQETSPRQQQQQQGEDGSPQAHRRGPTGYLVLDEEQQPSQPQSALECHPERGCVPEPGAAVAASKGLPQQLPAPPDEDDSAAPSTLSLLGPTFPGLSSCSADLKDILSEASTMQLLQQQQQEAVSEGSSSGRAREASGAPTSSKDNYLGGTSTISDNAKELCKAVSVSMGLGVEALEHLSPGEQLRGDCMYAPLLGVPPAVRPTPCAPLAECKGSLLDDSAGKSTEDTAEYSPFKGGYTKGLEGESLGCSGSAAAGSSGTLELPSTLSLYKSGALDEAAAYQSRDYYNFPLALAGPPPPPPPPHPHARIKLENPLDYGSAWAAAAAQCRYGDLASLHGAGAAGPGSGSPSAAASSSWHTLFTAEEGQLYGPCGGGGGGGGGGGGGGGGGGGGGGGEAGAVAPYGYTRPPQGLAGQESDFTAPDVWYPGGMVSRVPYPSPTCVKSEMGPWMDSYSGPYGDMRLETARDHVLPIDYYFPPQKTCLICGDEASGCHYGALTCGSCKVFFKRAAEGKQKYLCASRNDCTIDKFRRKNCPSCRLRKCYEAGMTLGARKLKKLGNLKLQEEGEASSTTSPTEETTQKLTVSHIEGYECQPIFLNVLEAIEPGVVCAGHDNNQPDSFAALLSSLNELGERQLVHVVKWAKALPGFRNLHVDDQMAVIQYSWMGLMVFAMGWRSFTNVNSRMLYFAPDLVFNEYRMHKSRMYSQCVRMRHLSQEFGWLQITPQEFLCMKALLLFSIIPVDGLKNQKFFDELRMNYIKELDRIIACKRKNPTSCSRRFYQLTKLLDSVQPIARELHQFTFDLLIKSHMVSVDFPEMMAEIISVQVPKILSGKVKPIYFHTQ
# Chain of Estrogen receptor (Homo sapiens) (P03372 whole entry, looked up): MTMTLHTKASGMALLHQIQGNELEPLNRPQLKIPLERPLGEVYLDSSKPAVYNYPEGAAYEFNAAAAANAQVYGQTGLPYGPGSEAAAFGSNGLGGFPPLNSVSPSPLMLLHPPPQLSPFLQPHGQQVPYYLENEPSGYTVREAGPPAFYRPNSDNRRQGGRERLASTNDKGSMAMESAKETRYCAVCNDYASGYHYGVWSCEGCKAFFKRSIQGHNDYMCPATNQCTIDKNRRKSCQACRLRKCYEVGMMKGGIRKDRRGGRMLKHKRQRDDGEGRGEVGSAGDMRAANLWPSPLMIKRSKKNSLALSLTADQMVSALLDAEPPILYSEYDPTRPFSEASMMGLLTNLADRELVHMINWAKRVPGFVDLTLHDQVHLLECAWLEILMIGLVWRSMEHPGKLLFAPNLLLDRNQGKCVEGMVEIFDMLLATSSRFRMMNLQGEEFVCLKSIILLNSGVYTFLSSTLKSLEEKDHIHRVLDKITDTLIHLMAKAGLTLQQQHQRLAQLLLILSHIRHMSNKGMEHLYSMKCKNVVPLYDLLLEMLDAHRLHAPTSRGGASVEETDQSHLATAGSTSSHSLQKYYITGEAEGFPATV
# Chain of Estrogen receptor beta (Homo sapiens) (Q92731 whole entry, looked up): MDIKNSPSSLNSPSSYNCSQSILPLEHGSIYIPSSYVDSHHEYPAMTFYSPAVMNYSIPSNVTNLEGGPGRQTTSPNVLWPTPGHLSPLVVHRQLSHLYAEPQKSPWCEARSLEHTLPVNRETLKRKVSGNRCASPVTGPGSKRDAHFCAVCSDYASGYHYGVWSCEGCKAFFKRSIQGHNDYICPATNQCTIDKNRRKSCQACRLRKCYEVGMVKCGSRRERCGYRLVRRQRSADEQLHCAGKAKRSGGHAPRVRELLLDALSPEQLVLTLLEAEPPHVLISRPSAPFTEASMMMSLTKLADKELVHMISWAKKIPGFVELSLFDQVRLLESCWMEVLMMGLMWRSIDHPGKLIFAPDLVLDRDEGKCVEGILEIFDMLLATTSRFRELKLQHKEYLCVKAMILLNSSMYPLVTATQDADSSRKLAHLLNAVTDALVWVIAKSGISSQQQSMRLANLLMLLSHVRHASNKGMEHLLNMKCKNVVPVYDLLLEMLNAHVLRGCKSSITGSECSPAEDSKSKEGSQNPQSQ
Compound,outcome [1],Potency [2],Potency [3],Potency [4],Potency [5],outcome [6],Potency [7],Potency [8],Potency [9],Potency [10],outcome [11],outcome [12],outcome [13],Potency [14],Potency [15],Potency [16],Potency [17],outcome [18],outcome [19]
N#Cc1ccc(C2CCCc3cncn32)cc1 (stereo not drawn),inactive,inactive,inactive,inactive,inactive,inactive,inactive,inactive,inactive,inactive,inactive,inactive,inactive,–,–,–,–,–,–
COc1ccc2c(c1)c(CC(=O)OCC(=O)O)c(C)n2C(=O)c1ccc(Cl)cc1,inactive,inactive,inactive,inactive,–,inactive,inactive,inactive,–,inactive,inactive,–,inactive,inactive,inactive,–,–,–,–
CC(C)(c1ccc(O)cc1)c1ccc(O)cc1,inactive,inactive,–,inactive,–,inactive,–,15.2 µM (active),–,inactive,inactive,inactive,inactive,inactive and 27.8 µM (active),inactive,inactive,–,–,–
Cn1c(N)c(N=O)c(=O)n(C)c1=O,inactive,inactive,inactive,inactive,–,–,inactive,–,inactive,inactive,inactive,inactive,inactive,–,–,inactive,–,–,–
CCCCNC(=O)NCCCC,inactive,inactive,inactive,inactive,inactive,inactive,–,inactive,inactive,–,–,inactive,inactive,inactive,inactive,inactive,–,–,–
CC(C)(O)C#CC(C)(C)O,inactive,inactive,inactive,inactive,inactive,inactive,inactive,inactive,inactive,inactive,inactive,inactive,inactive,–,inactive,inactive,inactive,–,–
CC(=O)N(CC(O)CO)c1c(I)c(C(=O)NCCO)c(I)c(C(=O)NCC(O)CO)c1I (stereo not drawn),inactive,inactive,inactive,inactive,–,inactive,inactive,inactive,inactive,inactive,inactive,inactive,inactive,–,inactive,inactive,inactive,–,–
CCc1ccc(O)c(OC)c1,inactive,inactive,inactive,inactive,–,inactive,inactive,–,inactive,inactive,inactive,inactive,inactive,–,inactive,inactive,inactive,inactive,–
CC(C)c1cc2c(cc1S(=O)(=O)O)[C@@]1(C)CCC[C@@](C)(C(=O)O)[C@@H]1CC2,inactive,inactive,inactive,inactive,inactive,inactive,inactive,–,inactive,inactive,inactive,inactive,inactive,–,inactive,inactive,inactive,–,inactive
OCCOc1ccc(OCCO)cc1,inactive,inactive,inactive,inactive,inactive,inactive,inactive,inactive,inactive,inactive,inactive,inactive,–,–,inactive,inactive,inactive,–,–
CN1N=C(C(N)=O)CCC1=O,inactive,inactive,inactive,inactive,inactive,inactive,inactive,inactive,inactive,inactive,inactive,inactive,–,inactive,inactive,inactive,inactive,–,–
CN(C(=O)c1c(O)c2ccccc2n(C)c1=O)c1ccccc1,inactive,inactive,inactive,inactive,–,–,inactive,inactive,inactive,inactive,inactive,inactive,–,–,–,–,–,–,–
Cc1[nH]c(=O)c(C#N)cc1-c1ccc2nccn2c1,inactive,inactive,inactive,inactive,–,inactive,inactive,–,inactive,inactive,inactive,inactive,inactive,–,inactive,inactive,inactive,–,–
COC(=O)CCSCCC(=O)OC,inactive,inactive,inactive,inactive,–,inactive,inactive,inactive,inactive,inactive,inactive,inactive,inactive,–,inactive,inactive,inactive,–,–
